PubChem BioAssay (Tox21)
Values joined by “and” are separate entries in the source; they are usually repeats but may differ in a detail not shown here. Equal entries are not always repeated. Active and inactive are the calls of the source. A call without a number means that no potency is given here. Unless noted, calls come from the whole dose curve; as a rule, active = well fitted curve in the direction sought with a large enough effect in the repeat runs; inconclusive = weak or mixed curves; inactive = no such curve, though single readings can be large; an effect the other way counts as inactive or inconclusive.

Legend:
[1] = qHTS assay for identifying genotoxic compounds that show differential cytotoxicity against isogenic chicken DT40 cell lines with known DNA damage response pathways - wild type cell line (AID 743012); note: nearly all actives have a fitted effect of over 60% in size; note: potency is the fitted concentration of half-maximal effect
In short: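 Viability of DNA repair-proficient chicken DT40 cells was assessed by CellTiter-Glo luminescence following 40 h compound exposure at 37 C/5% CO2.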

[2] = qHTS assay for identifying genotoxic compounds that show differential cytotoxicity against isogenic chicken DT40 cell lines with known DNA damage response pathways - Rev3 mutant cell line (AID 743014); note: nearly all actives have a fitted effect of over 55% in size; note: potency is the fitted concentration of half-maximal effect
[3] = qHTS assay for identifying genotoxic compounds that show differential cytotoxicity against isogenic chicken DT40 cell lines with known DNA damage response pathways - Rad54/Ku70 mutant cell line (AID 743015); note: nearly all actives have a fitted effect of over 60% in size; note: potency is the fitted concentration of half-maximal effect
[4] = qHTS assay to identify small molecule antagonists of the androgen receptor (AR) signaling pathway - cell viability counter screen (AID 743033; note: nearly all actives have a fitted effect of over 45% in size; note: potency is the fitted concentration of half-maximal effect)
[5] = target: Androgen receptor (Homo sapiens) (UniProt P10275); test: qHTS assay to identify small molecule agonists of the androgen receptor (AR) signaling pathway (AID 743036; active = well fitted activation curve with a large enough effect in the signal ratio in the repeat runs, with a control signal flat, not every such curve was filed as active; inconclusive = weak or mixed curves, or effect the other way; inactive = no such curve, though single readings can be large or run the other way; the % refers to the signal ratio)
In short: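 Fluorescence from a beta-lactamase FRET substrate served as read-out in AR-UAS-bla GripTite HEK293 cells. Cells were treated with DMSO-dissolved compounds for 16 h at 37C, then with LiveBLAzer B/G substrate for 2 h at room temperature.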

[6] = target: Androgen receptor (Homo sapiens) (UniProt P10275); test: qHTS assay to identify small molecule agonists of the androgen receptor (AR) signaling pathway using the MDA cell line (AID 743040; note: nearly all actives have a fitted effect of over 20% in size)
In short: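 Agonist activity is measured as luciferase luminescence in human MDA-kb2 cells whose MMTV reporter responds to both AR and GR. Compounds in DMSO incubate 16 h at 37C, 0% CO2, and ONE-Glo is read after 30 min.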

[7] = target: Androgen receptor (Homo sapiens) (UniProt P10275); test: qHTS assay to identify small molecule antagonists of the androgen receptor (AR) signaling pathway using the MDA cell line (AID 743042; note: nearly all actives have a fitted effect of over 55% in size; note: potency is the fitted concentration of half-maximal effect)
In short: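 MDA-kb2 cells (human breast carcinoma, stably carrying an MMTV-luciferase reporter responsive to AR and GR) were plated at 3,000 cells/well and preincubated 5 hr at 37C, then given compound plus R1881 agonist for 16 h. ONE-Glo luminescence was read.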

[8] = qHTS assay to identify small molecule antagonists of the thyroid receptor (TR) signaling pathway - cell viability counter screen (AID 743064); note: nearly all actives have a fitted effect of over 50% in size; note: potency is the fitted concentration of half-maximal effect
In short: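 Fluorescence from CellTiter-Fluor, added after 23.5 h exposure at 37 °C, reported viability of GH3.TRE-Luc cells co-treated with compound and 1 nM T3. Measured in the same wells as the luciferase TR readout.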

[9] = system: thyroid hormone receptor (rat, GH3 cells); test: qHTS assay to identify small molecule agonists of the thyroid receptor (TR) signaling pathway (AID 743066; calls by dose curve)
[10] = qHTS assay to identify small molecule antagonists of the estrogen receptor alpha (ER-alpha) signaling pathway - cell viability counter screen (AID 743074; calls by dose curve; note: nearly all actives have a fitted effect of over 45% in size; note: potency is the fitted concentration of half-maximal effect)
[11] = target: Estrogen receptor (Homo sapiens) (UniProt P03372); test: qHTS assay to identify small molecule agonists of the estrogen receptor alpha (ER-alpha) signaling pathway (AID 743075; calls by dose curve; note: potency is the fitted concentration of half-maximal effect)
[12] = qHTS assay to identify small molecule antagonists of the estrogen receptor alpha (ER-alpha) signaling pathway using the BG1 cell line (AID 743080; calls by dose curve;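 note: BG1 cells stimulated with 17beta-estradiol alongside compound; nearly all actives have a fitted effect of over 25% in size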; note: potency is the fitted concentration of half-maximal effect)
In short: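 Seeding, 24 h rest, compound transfer from DMSO, 17beta-estradiol addition, 21.5 h incubation, CellTiter-Fluor (30 min, 37 C), then ONE-Glo (30 min, room temperature): this sequence was run on BG1-Luc-4E2 reporter cells.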

[13] = qHTS assay to identify small molecule antagonists of the estrogen receptor alpha (ER-alpha) signaling pathway using the BG1 cell line - cell viability counter screen (AID 743081);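 note: compound given together with 17beta-estradiol as the ER stimulus; nearly all actives have a fitted effect of over 45% in size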; note: potency is the fitted concentration of half-maximal effect
Aromatase (Homo sapiens) = Aromatase (Homo sapiens) (UniProt P11511); test: qHTS assay to identify aromatase inhibitors (AID 743083); note: nearly all actives have a fitted effect of over 55% in size; note: potency is the fitted concentration of half-maximal effect
[14] = target: Androgen receptor (Homo sapiens) (UniProt P10275); test: qHTS assay to identify small molecule antagonists of the androgen receptor (AR) signaling pathway (AID 743035; active = well fitted inhibition curve with a large enough effect in the signal ratio in the repeat runs, not every such curve was filed as active; inconclusive = weak or mixed curves, or effect the other way; inactive = no such curve, though single readings can be large or run the other way; the % refers to the signal ratio; note: potency is the fitted concentration of half-maximal effect)
In short: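 Reporter HEK293 cells were exposed to compounds and R1881 overnight (16 h, 37C); beta-lactamase activity was then quantified by FRET fluorescence.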

[15] = qHTS assay to identify small molecule antagonists of the androgen receptor (AR) signaling pathway using the MDA cell line - cell viability counter screen (AID 743041; note: nearly all actives have a fitted effect of over 45% in size; note: potency is the fitted concentration of half-maximal effect)
In short: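 qHTS viability read-out; MDA-kb2 AR-luc; R1881-stimulated; 16 h exposure at 37C, 0% CO2; CellTiter-Fluor, 30 min; fluorescence intensity.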

[16] = qHTS assay to identify small molecule antagonists of the thyroid receptor (TR) signaling pathway (AID 743065); note: nearly all actives have a fitted effect of over 55% in size; note: potency is the fitted concentration of half-maximal effect
In short: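 GH3.TRE-Luc rat pituitary cells carrying two TR response elements driving luciferase were plated for 4 h, given compound plus 1 nM T3 (final), and incubated 23.5 h at 37 C. ONE-Glo luminescence measured reporter inhibition; CellTiter-Fluor fluorescence tracked cytotoxicity.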

[17] = target: Estrogen receptor (Homo sapiens) (UniProt P03372); test: qHTS assay to identify small molecule antagonists of the estrogen receptor alpha (ER-alpha) signaling pathway (AID 743069; active = well fitted curve in the direction sought with a large enough effect in the signal ratio in the repeat runs, not every such curve was filed as active; inconclusive = weak or mixed curves, or effect the other way; inactive = no such curve, though single readings can be large or run the other way; the % refers to the signal ratio; note: potency is the fitted concentration of half-maximal effect)
In short: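 Screening used a UAS-driven beta-lactamase reporter integrated into HEK293 cells expressing ER-alpha, stimulated with 17beta-estradiol alongside test compounds over 18 hr at 37C; signal came from LiveBLAzer B/G FRET fluorescence.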

[18] = target: Estrogen receptor (Homo sapiens) (UniProt P03372); test: qHTS assay to identify small molecule agonists of the estrogen receptor alpha (ER-alpha) signaling pathway using the BG1 cell line (AID 743079); note: nearly all actives have a fitted effect of over 20% in size; note: potency is the fitted concentration of half-maximal effect
[19] = qHTS assay to identify small molecule antagonists of the glucocorticoid receptor (GR) signaling pathway - cell viability counter screen (AID 720693); note: nearly all actives have a fitted effect of over 55% in size

Estrogen receptor (Homo sapiens), sequence (P03372 whole entry, looked up): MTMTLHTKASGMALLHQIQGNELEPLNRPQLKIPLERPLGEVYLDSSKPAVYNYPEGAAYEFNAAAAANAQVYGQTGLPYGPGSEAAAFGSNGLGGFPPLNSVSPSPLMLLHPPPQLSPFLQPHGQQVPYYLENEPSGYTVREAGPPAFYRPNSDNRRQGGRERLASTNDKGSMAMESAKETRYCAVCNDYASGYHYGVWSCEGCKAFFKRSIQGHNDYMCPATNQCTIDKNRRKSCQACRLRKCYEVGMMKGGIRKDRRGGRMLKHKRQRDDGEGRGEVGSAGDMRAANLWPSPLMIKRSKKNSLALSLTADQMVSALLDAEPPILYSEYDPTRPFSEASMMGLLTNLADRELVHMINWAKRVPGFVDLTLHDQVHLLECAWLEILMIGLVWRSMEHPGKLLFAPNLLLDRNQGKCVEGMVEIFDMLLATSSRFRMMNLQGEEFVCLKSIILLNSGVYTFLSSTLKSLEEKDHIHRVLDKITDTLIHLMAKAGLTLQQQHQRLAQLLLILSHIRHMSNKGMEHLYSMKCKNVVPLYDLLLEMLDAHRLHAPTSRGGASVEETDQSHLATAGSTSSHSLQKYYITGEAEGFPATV
Aromatase (Homo sapiens), sequence (P11511 whole entry, looked up): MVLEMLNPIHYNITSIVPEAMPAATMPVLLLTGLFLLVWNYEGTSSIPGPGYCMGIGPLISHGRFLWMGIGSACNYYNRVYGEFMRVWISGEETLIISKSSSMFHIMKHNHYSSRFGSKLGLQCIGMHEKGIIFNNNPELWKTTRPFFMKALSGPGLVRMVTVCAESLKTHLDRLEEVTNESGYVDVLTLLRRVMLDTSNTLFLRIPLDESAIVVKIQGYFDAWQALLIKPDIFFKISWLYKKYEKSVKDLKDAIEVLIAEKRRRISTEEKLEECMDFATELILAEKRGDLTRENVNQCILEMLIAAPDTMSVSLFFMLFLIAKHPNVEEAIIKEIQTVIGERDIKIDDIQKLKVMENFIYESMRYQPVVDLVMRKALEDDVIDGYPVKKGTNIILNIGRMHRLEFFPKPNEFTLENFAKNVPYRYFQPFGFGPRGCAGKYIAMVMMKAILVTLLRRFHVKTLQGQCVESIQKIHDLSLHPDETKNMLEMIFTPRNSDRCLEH
Androgen receptor (Homo sapiens), sequence (P10275 whole entry, looked up): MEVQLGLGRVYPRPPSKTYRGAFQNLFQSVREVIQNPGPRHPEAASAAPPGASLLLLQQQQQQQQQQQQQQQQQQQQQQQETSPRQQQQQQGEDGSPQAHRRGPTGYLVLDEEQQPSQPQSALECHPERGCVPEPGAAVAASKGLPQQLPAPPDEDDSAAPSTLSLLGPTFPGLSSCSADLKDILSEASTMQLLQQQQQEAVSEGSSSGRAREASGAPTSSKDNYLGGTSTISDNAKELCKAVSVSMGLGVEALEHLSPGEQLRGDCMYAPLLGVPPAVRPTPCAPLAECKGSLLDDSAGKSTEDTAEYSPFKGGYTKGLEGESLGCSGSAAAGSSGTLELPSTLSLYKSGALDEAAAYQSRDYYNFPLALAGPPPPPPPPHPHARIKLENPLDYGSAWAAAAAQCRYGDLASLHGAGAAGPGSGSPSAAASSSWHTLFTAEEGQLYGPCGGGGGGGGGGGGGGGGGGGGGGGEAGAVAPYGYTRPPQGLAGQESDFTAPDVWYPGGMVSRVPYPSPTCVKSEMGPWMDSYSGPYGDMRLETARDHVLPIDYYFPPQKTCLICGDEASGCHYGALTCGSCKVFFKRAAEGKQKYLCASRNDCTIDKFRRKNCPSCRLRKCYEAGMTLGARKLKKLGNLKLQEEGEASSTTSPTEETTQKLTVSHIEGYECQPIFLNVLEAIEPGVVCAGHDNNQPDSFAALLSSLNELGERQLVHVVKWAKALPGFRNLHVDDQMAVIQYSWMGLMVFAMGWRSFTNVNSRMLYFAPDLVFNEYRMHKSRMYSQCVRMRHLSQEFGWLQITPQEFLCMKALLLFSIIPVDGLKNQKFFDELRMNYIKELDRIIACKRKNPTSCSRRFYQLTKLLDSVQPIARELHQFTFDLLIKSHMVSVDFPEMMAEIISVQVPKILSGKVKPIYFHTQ

SMILES | Potency [1] | Potency [2] | Potency [3] | Potency [4] | outcome [5] | Potency [6] | Potency [7] | Potency [8] | Potency [9] | Potency [10] | Potency [11] | Potency [12] | Potency [13] | Potency (Aromatase (Homo sapiens)) | Potency [14] | Potency [15] | Potency [16] | Potency [17] | Potency [18] | Potency [19]
IC(I)=C(I)I | 0.611 µM (active) | 1.22 µM (active) | 1.22 µM (active) | 12.3 µM (active) | inactive | inactive | 19.3 µM (active) | 7.7 µM (active) | inactive | inactive | inactive | 9.69 µM (active) | inactive | 6.86 µM (active) |  |  |  |  |  | 
C[N+](C)(C)CCCl | inactive | inactive | inactive | inactive |  | inactive | inactive | inactive | inactive | inactive |  |  | inactive | inactive | inactive | inactive | inactive | inactive | inactive | 
CCOP(=S)(OCC)Oc1cc(Cl)c(Br)cc1Cl |  |  |  | inactive | inactive | inactive | inactive |  |  | inactive | inactive | inactive | inactive | inactive |  | inactive |  |  |  | inactive
CC1(C)CCC(Cc2ccc(Cl)cc2)C1(O)Cn1cncn1 (centres undefined) | 27.3 µM (active) | 15.4 µM (active) | 27.3 µM (active) |  |  |  |  |  | inactive | inactive | inactive | 61.1 µM (active) | inactive | 30.6 µM (active) |  |  | 61.1 µM (active) | 61.6 µM [inconclusive] (active) |  | 
O=C1c2ccccc2C(=O)C1C(=O)C(c1ccccc1)c1ccccc1 |  |  |  | inactive |  |  |  |  | inactive | inactive |  |  | inactive | inactive |  | inactive |  |  |  | inactive
O=C(Nc1ccccc1)Nc1ccnc(Cl)c1 | 17.2 µM (active) | 15.4 µM (active) | 13.7 µM (active) | 38.9 µM (active) |  | inactive | 30.6 µM (active) |  | inactive | inactive | inactive |  | inactive | 54.5 µM (active) |  |  |  | 13.8 µM [inconclusive] (active) |  | 
C=CC[C@]1(O)CC[C@H]2[C@@H]3CCC4=CC(=O)CCC4=C3C=C[C@@]21C | 9.44 µM (active) | 16.8 µM (active) | 10.6 µM (active) | inactive |  |  |  |  | inactive |  | 1.69 µM [inconclusive] (active) | 29.8 µM (active) | inactive |  |  | inactive |  |  | 1.33 µM (active) | 
O=S1(=O)OC(c2cc(Br)c(O)c(Br)c2)(c2cc(Br)c(O)c(Br)c2)c2ccccc21 | 31.5 µM (active) | 28.1 µM (active) | 25 µM (active) | inactive |  | inactive |  |  | inactive |  | inactive |  | 22.3 µM (active) | 22.3 µM (active) |  | 62.8 µM (active) | 28.1 µM (active) |  |  | 
COc1nn(CSP(=S)(OC)OC)c(=O)s1 | 19.3 µM (active) | 45.8 µM (active) | 50.5 µM (active) |  |  |  |  |  | inactive |  | inactive | inactive | inactive | 61.1 µM (active) |  |  |  | inactive | inactive | 
CCCN(CC1CC1)c1c([N+](=O)[O-])cc(C(F)(F)F)cc1[N+](=O)[O-] | inactive | inactive | inactive | inactive |  |  |  |  | inactive | inactive | inactive | inactive | inactive | inactive |  | inactive |  | inactive | inactive | 
II |  |  |  | inactive |  | inactive | inactive | inactive | inactive | inactive | inactive | inactive | inactive |  | inactive | inactive | inactive | inactive | inactive | inactive
CC(C)(OO)c1ccccc1 | 30.6 µM (active) | 27.3 µM (active) | 17.2 µM (active) | inactive |  |  |  |  |  | inactive | inactive | inactive | inactive | inactive |  | inactive |  | inactive | inactive | 
O=C1C(=O)c2cccc3cccc1c23 | 2.73 µM (active) | 1.72 µM (active) | 2.43 µM (active) |  |  |  |  | inactive | inactive |  | inactive | inactive |  | inactive |  | inactive |  | inactive | inactive | 
O=C(O)C1(c2ccc3c(c2)OC[C@H](Cc2ccc(-c4ccccc4)cc2)[C@H]3O)CCCC1 | 61.1 µM (active) | 61.1 µM (active) | 61.1 µM (active) |  |  |  |  |  |  | 54.9 µM (active) |  |  | inactive | inactive |  |  | 54.5 µM (active) |  |  | 
CO/N=C(/C(=O)OC)c1ccccc1COc1ccccc1C | 0.611 µM (active) | 0.969 µM (active) | 0.864 µM (active) | 6.92 µM (active) |  | inactive | 27.3 µM (active) |  | inactive |  |  |  | inactive |  |  |  | 3.06 µM (active) |  | inactive | 
CCCCC(O)(Cn1cncn1)c1ccc(Cl)cc1Cl (centres undefined) | 15.3 µM (active) | 13.7 µM (active) | 13.7 µM (active) | 48.9 µM (active) | inactive | inactive |  |  |  | inactive | inactive |  |  | 48.5 µM (active) | 17.4 µM (active) | inactive | 61.1 µM (active) |  |  | 
O=C1NCN(c2ccccc2)C12CCN(CCCOc1ccc(F)cc1)CC2 | 10.6 µM (active) | 13.3 µM (active) | 16.8 µM (active) | inactive |  |  |  |  |  | inactive | inactive |  |  | 16.8 µM (active) |  |  |  | 10.7 µM [inconclusive] (active) |  | 
CN(C)c1ccc(N(C)C)cc1 |  |  |  | inactive |  |  |  |  | inactive |  | inactive |  | inactive |  |  | inactive | inactive |  |  | inactive
COCCOCCO |  |  | 61.1 µM (active) | inactive |  |  |  | 30.6 µM (active) | inactive |  | inactive |  |  | inactive |  | inactive | 48.6 µM (active) | inactive | inactive | 
O=C(CCl)c1ccc(Cl)cc1Cl | 668 nM (active) and 1.72 µM (active) | 1.06 µM (active) and 2.73 µM (active) and 17.1 µM (active) | 944 nM (active) and 2.43 µM (active) | inactive | inactive | inactive | inactive |  | inactive | 38.9 µM (active) | inactive | inactive | inactive | inactive |  | inactive | 1.5 µM (active) and 3.44 µM (active) | inactive | inactive | 
